From PubChem BioAssay AID588405 (Sanford-Burnham Center for Chemical Genomics, 2011)
About 6,200 (1.7%) of roughly 360,000 compounds were called active. The sample holds actives, similar compounds and a random draw of the others, so the mix is not that of the screen.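 Rule for the calls: active = inhibition of at least 50% at 20 µM; inactive = the rest.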

experiment: Peg3 promoter-driven luciferase inhibitors, primary screen, cell-based, HeLa, luciferase luminescence (AID 588405); details: HeLa PEG-Prom luciferase reporter, overnight, at 20 µM, hits give high values

inhibition, active:
O=C(/C(=C/c1cccc(Cl)c1)c1nc2ccccc2[nH]1)c1ccccc1 109%, CCOC(=O)c1ccc(NC(=O)CNC(=O)c2ccco2)cc1 102%, CC(C)n1cnc2c(Nc3cccc(Cl)c3)nc(N(CCO)CCCO)nc21 96.1%, COc1ccc(-c2nnc(SC(=O)N3c4ccccc4Sc4ccccc43)o2)cc1 51.3%, CCOc1cc2[nH]c(=S)n(Cc3ccc(C(=O)N4CCN(C)CC4)cc3)c(=O)c2cc1OCC 105%

inhibition, inactive:
CCCNC(=O)C1(C)CCCN(C(=O)c2oc3ccccc3c2C)C1 (stereo unspecified) -3.03%, COc1cc(CNc2ncnc3c2ncn3[C@H]2CN(Cc3cccs3)C[C@@H](CO)O2)cc(OC)c1OC 10.1%, COc1ccc2sc(-c3ccc(S(C)(=O)=O)cc3)c(-c3ccc(C(N)=O)cc3)c2c1 3.59%, CCOCCC(=O)Nc1ccc2c(c1)c(=O)n(C)n2-c1ccc2ccccc2c1 -14.8%, COCCSc1nnc(NC(=O)c2cc(OC)c(OC)cc2[N+](=O)[O-])s1 7.25%, Cc1ccc(C(=O)N2CCN(S(=O)(=O)N3CCOCC3)CC2)cc1 5.77%, CC(=O)C12CC(C)=C(C)CC1CC1C3CCC4=CC(=O)CCC4(C)C3CCC12C (stereo unspecified) 14%, O=C(Nc1cccc(C(F)(F)F)c1)c1ccc(N2CCNCC2)c([N+](=O)[O-])c1 22.1%, CC[C@]12c3[nH]c4ccc(OC)cc4c3CCN1C(=O)C(CC(=O)NCc1ccco1)C[C@@H]2C(=O)N1CCN(C(=O)C2CC2)CC1 (stereo partly specified) -6.85%, COc1ccccc1-c1nn(Cc2ccccc2)cc1C(=O)N1CCN(c2ncccn2)CC1 33.2%, CC(C)C(C)NC(=O)COc1nc2ccccc2nc1N(C)C1CCCCC1 (stereo unspecified) 2.14%, COC(=O)Cc1ccc(OC2(C)CCN(Cc3ccc4c(c3)OCCO4)C2)cc1 (stereo unspecified) -18.6%, CSc1ccc(C(=O)C2CCCN(C(=O)c3ccc(C)nc3)C2)cc1 (stereo unspecified) 1.04%, O=C(NCc1ccncc1)C1CCN(C(=O)c2cccc(Cl)c2)CC1 0.12%, COc1ccc(N2C(=O)CCC(C(=O)Nc3ccccn3)C2c2ccc(OC)c(OC)c2)cc1 (stereo unspecified) 12.5%, O=C(N=C1SC2CS(=O)(=O)CC2N1c1cc(Cl)ccc1Cl)C1CC1 (stereo unspecified) 3.34%, CC1CCN(c2nc3c(c(=O)[nH]c(=O)n3C)n2CCCc2ccccc2)CC1 -2.12%, CC(CC(=O)O)C(=O)c1ccc(Cl)c([N+](=O)[O-])c1 (stereo unspecified) 1.7%, COc1ccc(C(C)C)cc1-c1ccc2nncn2c1 -16.5%, CCOC(=O)c1sc(NC(=O)CCN2CCOCC2)c(C(=O)OCC)c1C 4.41%, CCCCOc1ccc(N(CC(=O)NC(C)C)C(=O)CCC(=O)Nc2ccccn2)cc1 -4.29%
